Compound activity (PubChem)
LMP1 NFkB inh: Epstein-Barr LMP1 NF-kappaB reporter inhibition. hit rate 0.69% among 350,000. AID 504558. inhibition, % at 12.5 µM. LMP1-induced NF-kappaB luciferase reporter cells, luminescence; in the data active = inhibition above about 41%;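 also: 0% = neutral control wells and 100% = reference inhibitor control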
Shn3 3UTR inh: reduces Shn3 3'UTR luciferase signal in osteoblasts. inhibition, % at 12.5 µM. hit rate 0.52% among 360,000. Clone20 osteoblast Shn3 3'UTR firefly luciferase, 24 h;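 active = mean inhibition of at least 75% with every replicate also reaching 75%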;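 also: 0% = median of neutral control wells and 100% = pilot-screen positive control compound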
MITF TRPM1 inh: MITF TRPM1 promoter inhibition in SK-MEL-5 cells; SK-MEL-5 TRPM1 promoter luciferase, 24 h; hit rate 0.83% among 330,000; inhibition, % at 12.5 µM;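 active = mean inhibition across replicates of 60% or more, whatever share of single replicates reaches that level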
Peg3 promoter: inhibitors of Peg3 promoter; hit rate 1.7% among 360,000; inhibition, % at 20 µM; AID 588405; HeLa PEG-Prom luciferase reporter, luminescence, overnight;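 active = inhibition of at least 50% at 20 µM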
TWEAK Fn14 block: inhibitors of TWEAK-Fn14 interaction signaling; TWEAK-stimulated Fn14 reporter cells, luciferase luminescence, 8 h; hit rate 2% among 360,000; AID 1159606; inhibition, % at 10 µM; in the data active = inhibition above about 50%
TROY signal inh: blocks TROY-dependent signaling in reporter cells. AID 1347056. Q293 LMP1-TROYcd NF-kB luciferase reporter, 4 h. hit rate 0.98% among 360,000. inhibition, % at 10 µM;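 active = compounds whose plate-normalised and pattern-corrected inhibition of the luciferase reporter signal at the single screening dose is 50% or more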
Active calls of the source: *; x = no result shown. Shown are actives, neighbours in structure and some others; about 4.1% of the full set was active somewhere.

SMILES	LMP1 NFkB inh	Shn3 3UTR inh	MITF TRPM1 inh	Peg3 promoter	TWEAK Fn14 block	TROY signal inh
CC(=O)c1sc(NC(=O)C2(F)C(F)(F)C(F)(F)C(F)(F)C(F)(F)C2(F)F)nc1C	5	2	46	39	65*	62*
COc1ccc(C(=O)NCCNc2ccccc2[N+](=O)[O-])cc1	-18	-63	-63	-198	4	-30
COc1cc(/C=N/NC(=O)c2cc(C)oc2C)ccc1OCc1ccccc1	-9	-35	-26	-67	-18	-28
O=C(NC(NC(=S)Nc1cccc(C(=O)O)c1)C(Cl)(Cl)Cl)OCc1ccccc1 (configuration not stated)	5	-13	-3	13	11	-3
C/C(=N\Nc1nc2ccccc2s1)c1ccc(Br)s1	-13	29	8	-86	51*	31
COc1ccccc1CCNC(=O)C(=O)NCC1OCCN1S(=O)(=O)c1ccc([N+](=O)[O-])cc1 (configuration not stated)	-71	-5	15	18	5	-16
O=S(=O)(Cc1ccc(Cl)cc1)N1CCN(c2ncccn2)CC1	6	10	-9	20	-13	-8
CC1(C)CC(=O)C(C=NCCCO)=C(O)C1	-3	2	3	8	81*	-3
COc1cc(C(=O)OC(C)C(=O)NC2CCCCC2C)c([N+](=O)[O-])cc1OC (configuration not stated)	3	-12	-8	16	-8	-13
CCOC(=O)N(O)c1ccc(C=Cc2ccccc2)cc1	86*	29	-56	-81	20	24
Cc1ccc(S(=O)(=O)Nc2cc(-c3nn(C)c(=O)c4ccccc34)ccc2N2CCOCC2)cc1	-2	18	44	24	43	28
COc1ccccc1NS(=O)(=O)c1cccc(C(=O)NC2CCN(Cc3ccccc3)CC2)c1	32	87*	24	17	33	22
Cc1cc(-c2nnc(SCC(=O)Nc3nc(-c4ccc(Cl)cc4)cs3)o2)no1	-20	-18	12	-6	83*	8
O=C(CSc1nc2ccc(NC(=O)c3ccccc3C(=O)O)cc2s1)Nc1ccc(F)c([N+](=O)[O-])c1	7	14	-3	-103	-17	-26
CCOc1cc(/C=N/NC(=O)c2ccccc2OCc2ccc(F)cc2)ccc1O	13	19	-9	15	-2	35
COc1ccccc1NS(=O)(=O)c1cccc(C(=O)N/N=C/c2ccc([N+](=O)[O-])o2)c1	-55	53	86*	14	9	8
c1ccc(-c2noc(-c3ccc4ccccc4c3)n2)cc1	9	29	43	-45	81*	69*
CN1CCCN(c2ncnc3scc(-c4ccc(F)cc4)c23)CC1	2	2	-12	13	0	20
N#CC(c1ccc(Cl)cc1)c1ccc2c(C(F)(F)F)cc(C(F)(F)F)nc2n1 (configuration not stated)	52*	89*	79*	52*	65*	79*
COc1ccc2sc3c(=O)[nH]c4ccccc4c3c2c1	88*	9	46	25	46	9
Cc1c(C(C)C)c(=O)n(-c2ccc(S(=O)(=O)NC3CCCCC3)cc2)n1C	23	88*	26	10	27	19
Nc1ccc2c(c1)C1(CCC2)NC(=O)NC1=O (configuration not stated)	-5	-7	x	-4	10	7
Cc1ccc(N2CC(NC(=O)N3CCN(C(=O)c4ccco4)CC3)CC2=O)cc1 (configuration not stated)	-1	-6	-1	11	-4	8
O=C(NNC(=O)C(c1ccccc1)c1ccccc1)c1ccccn1	26	93*	50	28	-93	25
Cc1ccc(-c2csc3ncn(/N=C/N(C)C)c(=O)c23)o1	4	-20	11	10	98*	10
SMILES	LMP1 NFkB inh	Shn3 3UTR inh	MITF TRPM1 inh	Peg3 promoter	TWEAK Fn14 block	TROY signal inh
O=C(Cn1ccc([N+](=O)[O-])n1)Nc1ccccn1	-11	x	5	-11	-2	9
COC(=O)c1ccc(C(=O)OC)c(NC(=O)CN2CCN(c3ccccc3OC)CC2)c1	15	18	10	52*	27	17
O=C(Cc1ccon1)c1ccc(O)cc1O	-3	-4	-7	4	14	-18
CC(C)(C)CNC(=O)C1(C)CCN1C(=O)Cc1ccc(-c2ccccc2)cc1 (configuration not stated)	x	6	x	18	67*	6
COc1ccc(-c2cc(C(=O)N3CCN(S(=O)(=O)c4ccccc4)CC3)[nH]n2)cc1	-8	-12	-6	3	-6	2
CCOC(=O)C(C(=O)OCC)c1cc(Br)c2noc3c2c1C(=O)c1ccccc1-3	10	99*	95*	113*	20	11
Cc1c(Cl)cccc1NC(=O)CN1CCN(CCN=CC2=C(O)CC(c3ccccc3)CC2=O)CC1 (configuration not stated)	0	-15	2	4	-17	4
CN1CCN(C(=O)c2ccc(-n3cccn3)nc2)CC1	11	9	-7	13	0	-6
O=C(NNC(=S)NC(=O)c1ccccc1Cl)c1cccc([N+](=O)[O-])c1	-2	2	4	7	2	15
O=S(=O)(c1cnc(Cl)c(Br)c1)N1CCc2ccccc21	4	8	3	69*	36	28
COc1ccc(Oc2ccc(/C=C/C(=O)c3ccc(O)cc3)cc2[N+](=O)[O-])cc1	-5	53	81*	108*	69*	77*
CCOC(=O)c1c(C)[nH]c(C)c1C(=O)COC(=O)c1ccc([N+](=O)[O-])s1	-4	-7	76*	9	-6	-17
Cc1ccc(NC(=S)Nc2ccc3cn[nH]c3c2)cc1C	-4	-15	-1	-18	-24	-11
CC1=Nn2c(nnc2-c2ccccc2Cl)SC1	3	-17	-1	-5	6	-8
CC(=O)NCCc1ccc(S(=O)(=O)Nc2ccc3c(c2)OCCO3)cc1	9	10	4	-8	55*	43
CC(C)c1c(C(=O)N/N=C/c2ccc3c(c2)OCO3)nnn1-c1nonc1N	0	-18	-17	-76	-32	-30
O=C(Nc1ccc(S(=O)(=O)NC2=NCCCCC2)cc1)c1ccc2ccccc2n1	5	33	1	-93	14	-62
O=C(CC1S/C(=N/N=C/C=C/c2ccccc2)NC1=O)Nc1ccc(C(=O)O)cc1 (configuration not stated)	-3	-2	-3	-9	-19	-18
CCN(CC)c1ccc(C2Nc3cccc4cccc(c34)N2)cc1	-9	-50	-58	-88	-2	-46
Cc1ccc(-c2cnn(-c3ccccc3)c2N)cc1	-13	-11	-28	-219	20	-24
N=c1c(C(=O)NCC2CCCO2)cc2c(=O)n3ccccc3nc2n1Cc1ccco1 (configuration not stated)	6	-10	-12	3	20	0
Cc1ccc(C(=O)N/N=C\c2ccc(OC(=O)c3cccc(F)c3)cc2)cn1	-3	-1	11	-29	-28	-38
NC(Cc1ccc(C(F)(F)F)cc1)c1csc(Nc2ccccn2)n1 (configuration not stated)	x	13	x	105*	2	-10
